Source: PubChem
Sampled rows, rich in hits. Any-hit rate of the full collection: about 1.4%.
pCIP destab – compounds decreasing mouse p/CIP protein stability | decrease of EGFP signal, % at 10 µM | 290,000 compounds, 0.01% hits | F442A p/CIP-EGFP cells, EGFP fluorescence, 16 h;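 active = EGFP signal decrease of at least 30% at 10 µM or well 3 SD below plate mean, unless failing retest; inactive = the rest, including hits failing retest or dose response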
MsrA act – activates bovine MsrA enzyme | purified bovine MsrA, absorbance read-out | activation, % at 10.6 µM | 360,000 compounds, 0.3% hits | AID 602163; in the data active = activation above about 7.5%;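 also: 0% = vehicle and 100% = reference activator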
14-3-3 Bad inh – disrupts binding of bovine 14-3-3 zeta to phospho-Bad peptide; inhibition, % at 21.7 µM; TR-FRET 14-3-3zeta/Dy647-pBad peptide displacement, 1 h; 220,000 compounds, 0.71% hits; P63103; AID 781;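 active = inhibition above about 70%, limit read from the data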;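 also: 0% = full 14-3-3 plus peptide FRET controls and 100% = background without 14-3-3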
Target sequence (P63103 whole entry, looked up): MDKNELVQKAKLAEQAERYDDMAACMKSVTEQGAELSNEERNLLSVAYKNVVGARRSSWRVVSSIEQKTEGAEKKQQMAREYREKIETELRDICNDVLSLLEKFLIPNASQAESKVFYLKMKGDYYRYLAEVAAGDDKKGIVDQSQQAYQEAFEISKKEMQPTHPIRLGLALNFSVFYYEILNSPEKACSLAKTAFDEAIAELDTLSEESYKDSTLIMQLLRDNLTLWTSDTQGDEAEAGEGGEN
MsrA inhibitor – bovine MsrA inhibition. purified bovine MsrA, absorbance read-out. inhibition, % at 15.5 µM. 360,000 compounds, 0.75% hits. AID 651718; in the data active = inhibition above about 4.5%;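 also: 0% = vehicle wells with enzyme and 100% = reference inhibitor wells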
Active calls of the source: *; / = no result shown; ! = not active in a repeat; [ ] = dose if it differs, or a comment.

SMILES	pCIP destab	MsrA act	14-3-3 Bad inh	MsrA inhibitor
CCCN(C(=O)c1cn(CCC)c2ccccc12)c1ccc(Oc2cccnc2)cc1	/	/	/	0
CN(C)C(=O)c1ccc(NC(=O)c2ccccc2SCC(=O)N2CCCC2)cc1	/	-3	/	0
Cc1ccc2nc(NC(=O)c3ccc(-c4nc5ccccc5s4)s3)sc2c1	-7	-2	83*[fluorescence artefact?]	1
O=C(O)c1ccc(Oc2cccc([N+](=O)[O-])c2)cc1C(=O)O	-15	0	74*	-2
COc1ccc(S(=O)(=O)Nc2ccccc2Cl)cc1NC(C)=O	0	-2	91*	0
O=C(C(=O)N1CCC(CNC(=O)c2ccccc2F)CC1)c1cc2ccccc2o1	/	/	/	1
CCN1CCc2c(sc(NC(=S)NC(=O)c3ccccc3)c2C#N)C1	-20	-6	79*	1
CCOC(=O)C1(Cc2cccc(OC)c2)CCN(Cc2cc(OC)ccc2OC)CC1	13	-2	80*	0
COc1ccc(CNc2ccccc2SC)cc1OC	-7	3	74*	-1
CCC(=O)NCCc1c[nH]c2ccccc12	-8	-5	-7	1
O=Cc1ccc(-c2ccc([N+](=O)[O-])cc2Cl)o1	6	3	41	5.5*
Nc1[nH]c(C(=O)c2ccc(Br)cc2)c(-c2ccc(Cl)cc2Cl)c1C(=O)NCCc1c[nH]c2ccccc12	/	/	/	2
COC(=O)[C@]12C[C@H](CC(=O)N3CCC(c4ccccc4)CC3)C(=O)N(Cc3ccccc3)C1=C[C@H](C(C)(C)C)O[C@@H]2C	/	/	/	0
CN(C)N=Nc1nc2c([nH]1)c(=O)n(C)c(=O)n2C	-1	-3	-8	2
CCN(Cc1ccccc1)C(c1ccccn1)c1nnnn1C1CCCCC1 (stereo not drawn)	-6	0	-11	-1
O=C(CCN1C(=O)/C(=C\C=C\c2ccccc2)SC1=S)Nc1ccc(C(=O)O)cc1	-16	-4	/	0
COc1cccc(C(=O)N[C@@H](Cc2cccnc2)C(=O)N2CCC[C@H]2C(=O)NC2CCCC2)c1	/	/	/	0
O=C(COc1ccccc1C(=O)c1cnn(-c2ccccc2)c1)Nc1ccccc1	-15	-9	84*[fluorescence artefact?]	-1
O=C(/C=C/c1cccc(C(F)(F)F)c1)OCC(=O)N1CCN(c2ccccc2)CC1	/	0	/	0
NC1(C(=O)O)CCCCC1c1ccccc1 (stereo not drawn)	/	-3	/	0
O=C1CCCN1CCCNCC(=O)N1c2ccccc2Sc2ccccc21	-14	2	79*	-1
CCCCc1nc2ccccc2c(NC(=O)CN(CC)CC)c1CCC	-4	-1	74*	1
CSc1nc(N(C)CCO)c2sc3nc(-c4ccco4)c4c(c3c2n1)CCC4	-4	0	9	/
CCCCCCCCN1C(=O)[C@@H](CC(=O)NCc2cccc3ccccc23)C[C@@]2(C(=O)OC)C1=C[C@H](C(C)(C)C)O[C@@H]2C	/	/	/	0
Cc1ccc2nc(-c3ccc(NC(=O)CNC4CC4)cc3)sc2c1	-3	1	80*	1
SMILES	pCIP destab	MsrA act	14-3-3 Bad inh	MsrA inhibitor
COc1ccc(C(=O)NC(C)c2ccccc2)cc1Br (stereo not drawn)	-4	-4	0	-1
CC(N=C1NC(C)(C)Cc2ccccc21)C(=O)O (stereo not drawn)	9	-1	91*	2
Fc1ccccc1-c1ccc(/C=N/Nc2nc3ccccc3[nH]2)o1	2	-2	-17	2
CC(C)(C)NC(=O)c1sccc1C(=O)O	/	-2	77*	-2
Nc1ccn([C@@H]2O[C@H](C(=O)NCC(=O)N3CCOCC3)[C@@H](O)[C@H]2O)c(=O)n1	/	/	/	0
COC(CNC(=O)Cn1nc(Cc2ccncc2)c2ccccc2c1=O)OC	3	-1	/	0
O=C(NN1C(=O)/C(=C/C=C/c2ccco2)SC1=S)c1ccncc1	1	-7	71*	1
O=C(CSc1nc(-c2ccccc2)nc2c1Cc1ccccc1O2)Nc1ccc(C(=O)O)cc1	9	-2	94*	-1
CCN(CC)c1ccc(/C=N/N(c2ccccc2)c2ccccc2)c(O)c1	-7	-1	3	-1
COC(=O)[C@H](Cc1ccccc1)NC(=O)[C@H]1O[C@@H](n2cnc3c(=O)[nH]c(N)nc32)[C@H](O)[C@@H]1O	/	/	/	2
O=C(O)Cn1c(-c2cscn2)nc2ccccc21	-5	-5	72*	0
C(=N\n1cncn1)/c1ccc(N2CCOCC2)cc1	4	-18	5	5.3*
CCCCCc1ccc(OCCOCCn2c[n+](C)c3ccccc32)c(CCCCC)c1	8	-2	91*	/
O=C(NCc1cn(-c2ccccc2)nc1-c1ccccc1)c1cccc([N+](=O)[O-])c1	11	-2	-3	1
CN1C(=O)NC(c2ccccc2)C2=C1CN(c1ccc3ccccc3c1)C2=O (stereo not drawn)	-4	-5	84*	-1
CC(=O)N(C)c1ccc(N=Nc2c(C)[nH]n(C(N)=S)c2=O)cc1	0	-5	-13	4
CC(C)c1c(Cl)c(O)c(-c2ccccc2)c(=O)n1-c1ccc(F)cc1	-3	-3	88*	-1
C#CCn1cc(/C=N/NC(=O)COc2cccc3cccnc23)c2ccccc21	-16	0	92*[fluorescence artefact?]	0
CCOc1ccccc1OCCn1nnc2ccccc21	-7	-4	82*	2
Cc1noc2ncnc(Oc3ccccc3Cl)c12	-3	-4	-1	0
FC(F)(F)c1ccc(N2CCOCC2)c(NC2=NCCCCC2)c1	5	-3	82*	2
CC(C)CCCCCCCCc1cccc(O)c1C(=O)O	/	/	/	-1
CCN1C(=O)N[C@H]2C[C@H](C(=O)N3CCCC3)[C@H](C)[C@H](c3ccccc3)C[C@H]21	/	/	/	0
COC(=O)N1C[C@H](Oc2ncccn2)[C@H]2C[C@@H]1c1ccccc1O2	/	/	/	1
O=C(CSc1nc(-c2ccc(F)cc2)nc2c1Cc1ccccc1O2)Nc1ccc(C(=O)O)cc1	4	-2	97*	-1
SMILES	pCIP destab	MsrA act	14-3-3 Bad inh	MsrA inhibitor
COc1cc2c(cc1OC)C(c1ccccc1O)N(C1CC(=O)N(c3ccccc3)C1=O)CC2 (stereo not drawn)	-12	-12	74*	0
CCOC(=O)C1=CN(Cc2cccc(-c3ccc4c(c3)OCO4)c2)S(=O)(=O)N(C)C1C (stereo not drawn)	/	-4	/	0
COc1cc(-c2nc3ccc4ccccc4c3c3c2CCC3)cc(OC)c1OC	-12	-3	71*	-1
COC(=O)[C@]12C[C@H](CC(=O)NCc3cccs3)C(=O)N(Cc3ccccc3)C1=C[C@H](C(C)C)O[C@@H]2C1CC1	/	/	/	0
N#Cc1c(/N=C/c2ccco2)oc(-c2ccccc2)c1-c1ccccc1	1	-1	93*[fluorescence artefact?]	1
COc1ccc(N2CCN(C(=O)C(=O)c3cn(CC(=O)N4CCOCC4)c4ccccc34)CC2)cc1	-2	0	/	2
C=CCc1ccccc1OCC(O)CN(C(C)C)C(C)C (stereo not drawn)	-16	-3	71*	0
COc1ccc(Nc2nc(-c3cccs3)cs2)c(OC)c1	-2	-3	78*	1
CC[C@]12c3[nH]c4cc(-c5ccco5)ccc4c3CCN1C(=O)[C@@H](CC(=O)NCCC1=CCCCC1)C[C@@H]2C(=O)N1CCN(C(=O)c2ccco2)CC1	/	-6	/	/
